In PubChem BioAssay AID588591 (National Center for Advancing Translational Sciences (NCATS), 2011):
Several values for one entry are separate records, joined by “and”; a condition that tells them apart may be missing. Identical values can stand only once. Screen size: about 390,000 compounds; about 4,700 (1.2%) were called active. Where a call stands in place of a potency, no number is given. Roughly 4% stayed inconclusive and do not appear here. Calls come from the whole dose curve; as a rule, active = well fitted inhibition curve with a large enough effect; inconclusive = small, poorly fitted or top-dose-only effect, or another doubt; inactive = no such curve, though single readings can be large or run the other way. Only a selection was taken, and actives are over-represented in it overall. More than one record can exist for a structure, and the calls need not agree.

target: DNA polymerase eta (Homo sapiens) (UniProt Q9Y253); assay: qHTS for Inhibitors of Polymerase Eta; settings: recombinant Pol eta, fluorescent DNA replication assay; series mostly up to 114 µM
Sequence (Q9Y253 whole entry, looked up): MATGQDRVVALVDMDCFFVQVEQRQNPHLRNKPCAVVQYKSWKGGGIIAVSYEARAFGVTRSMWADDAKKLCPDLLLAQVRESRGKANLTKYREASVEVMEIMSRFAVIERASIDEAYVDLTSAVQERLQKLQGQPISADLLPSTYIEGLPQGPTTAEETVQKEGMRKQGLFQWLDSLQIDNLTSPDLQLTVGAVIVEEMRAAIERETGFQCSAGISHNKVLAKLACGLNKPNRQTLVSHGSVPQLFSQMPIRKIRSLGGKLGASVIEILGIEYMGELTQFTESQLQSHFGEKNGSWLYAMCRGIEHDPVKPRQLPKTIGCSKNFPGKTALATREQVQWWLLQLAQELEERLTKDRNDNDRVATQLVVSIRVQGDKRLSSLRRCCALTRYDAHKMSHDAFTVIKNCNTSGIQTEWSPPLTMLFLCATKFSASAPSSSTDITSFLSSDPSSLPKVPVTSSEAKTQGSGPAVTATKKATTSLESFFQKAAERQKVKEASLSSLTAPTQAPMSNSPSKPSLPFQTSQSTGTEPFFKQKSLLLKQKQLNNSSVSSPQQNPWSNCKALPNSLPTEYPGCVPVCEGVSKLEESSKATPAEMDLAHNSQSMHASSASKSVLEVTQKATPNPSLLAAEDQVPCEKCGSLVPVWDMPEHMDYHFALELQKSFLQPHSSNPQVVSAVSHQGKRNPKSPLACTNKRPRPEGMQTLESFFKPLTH
Summary of the method: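 Pol eta (10 nM) was preincubated with compounds for 15 min at room temperature, after which fluorescent replication substrate (50 nM final) was added to start the reaction. Fluorescence was read kinetically at 0 and 10 min.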
Potency is the fitted concentration of half-maximal effect.

| Structure (SMILES) | Potency |
| --- | --- |
| Cc1ccc(Cn2c(C)nc3c(c2=O)c2nc4ccccc4nc2n3Cc2ccco2)cc1 | 22.4 µM (active) |
| Cc1cc(/C=C2/C(=N)N3C(=NC2=O)SN=C3S(C)(=O)=O)c(C)n1-c1ccccc1 | 44.7 µM (active) |
| ON=C1/C(=N\O)CC2(C/C1=N/O)OCCO2 | 56.2 µM (active) |
| CC1=C(C)C(=O)OC(C(C)C2CCC3C4CC=C5CC(OC6OC(COC7OC(CO)C(O)C(O)C7O)C(O)C(O)C6O)CC(O)C5(C)C4CCC23C)C1 (stereo not given) | inactive |
| CCC(=O)N1c2ccc(S(=O)(=O)NCc3ccco3)cc2CC1C (stereo not given) | 56.2 µM (active) |
| CCOc1ccc(CNC(=O)CCc2c(C)nn(-c3ccc(N4CCCCC4)nn3)c2C)cc1 | inactive |
| COc1ccc(CC(=O)Nc2sc(Cc3ccccc3)c(C)c2C(N)=O)cc1 | inactive |
| CC(Oc1ccccc1)C(=O)NN1Cc2ccccc2C1=N (stereo not given) | inactive |
| Cc1ccc2[nH]c3c(=O)n(CC(=O)NC(C)C)ncc3c2c1 | inactive |
| CC(C)Cn1c(=O)c2ccccc2n2c(CCC(=O)N3CCN(c4cccc(Cl)c4)CC3)nnc12 | inactive |
| O=C(CSc1cn(CC(=O)N2CCOCC2)c2ccccc12)Nc1ccccc1 | inactive |
| COc1c(O)cc2oc(-c3ccc(O)c(O)c3)cc(=O)c2c1O | 3.55 µM (active) |
| CCN(CC)c1ccc(NC(=O)CN2CCN(CC(=O)Nc3ccc(Cl)cc3)CC2)cc1 | inactive |
| COc1ccc(NC(=O)C(=O)NCc2ccco2)cc1 | inactive |
| COc1ccc(NC(=O)CCNS(=O)(=O)c2ccc3c(c2)CCCC(=O)N3)cc1Cl | inactive |
| O=C(CCC(=O)N1CC2CCCN2c2ccccc21)NCc1ccccc1Cl (stereo not given) | inactive |
| CCC1=Nc2cc(C(=O)NCCCOC(C)C)ccc2Sc2ccc(C)cc21 | inactive |
| CCc1ccc2ncc3c(-c4ccc(C)cc4)nn(CC(=O)NCc4ccccc4)c3c2c1 | inactive |
| COc1ccc(N2CCN(Cc3nc4c(c(=O)[nH]c(=O)n4C)n3Cc3ccc(Cl)cc3)CC2)cc1 | inactive |
| COc1cc(NS(=O)(=O)c2ccc3c(c2)OCC(C(=O)N2CCCC2)O3)cc(OC)c1 (stereo not given) | inactive |
| CC1CCN(S(=O)(=O)c2ccc(S(=O)(=O)NCc3ccco3)cc2)CC1 | inactive |
| CCc1ccc(-n2nnc(-c3nc(-c4ccccc4)no3)c2C)cc1 | inactive |
| COc1cc(OC)c(NC(=O)N2CC3CCCN3c3ccccc32)cc1Cl (stereo not given) | inactive |
| COc1ccc(OC)c(NC(=O)c2ccc3c(c2)C(=O)N(c2ccc(OC(C)=O)cc2)C3=O)c1 | inactive |
| CCN(CC)c1ccc(NS(=O)(=O)c2cc(-c3cc(C)no3)ccc2C)c(C)c1 | inactive |
| CC(=O)N1CCCc2cc(S(=O)(=O)N3CCC(C(=O)NCc4ccc(C)cc4)CC3)ccc21 | inactive |
| COc1cc(NS(=O)(=O)c2ccc(N/C=C(\C=O)c3nc4cc(Cl)ccc4o3)cc2)nc(OC)n1 | 31.6 µM (active) |
| Cc1ccccc1CNC(=O)CSc1nnc(C)c2c(C)n(-c3ccccc3)nc12 | inactive |

| Structure (SMILES) | Potency |
| --- | --- |
| O=C(CN1CCCCCC1)Nc1ccc(Br)cc1[N+](=O)[O-] | inactive |
| COc1ccc(/C=C/c2noc(-c3ccccc3O)n2)cc1OC | inactive |
| O=[N+]([O-])c1ccc(C=Nc2ccc(Cl)cc2Cl)s1 | 89.1 µM (active) |
| CCC(CC)C(=O)Nc1ccc(S(=O)(=O)Nc2nccs2)cc1 | inactive |
| CCc1ccc2oc(-c3ccc(NC(=O)c4cc5ccccc5o4)cc3)nc2c1 | inactive |
| Cc1cccc(Nc2nc(C)nc(N)c2S(=O)(=O)c2ccccc2)c1 | inactive |
| COc1cc(C(=O)N2CCN(C(=O)COc3cccc(C)c3)CC2)cc(OC)c1OC | inactive |
| CO/N=C(\C(=O)N[C@@H]1C(=O)N2C(C(=O)O)=C(COC(C)=O)CS[C@H]12)c1csc(N)n1 (stereo in doubt) | inactive and 20 µM (active) and 28.2 µM (active) |
| CCc1ccc(CNCc2c(C(=O)O)n(Cc3ccc(F)cc3Cl)c3cc(OC)ccc23)cc1 | inactive |
| O=C(c1ccc(NS(=O)(=O)c2ccc3[nH]c(=O)[nH]c3c2)cc1)N1CCCCC1 | inactive |
| CCOc1ccccc1Nc1nnc(SCc2ccc(C(=O)OC)o2)s1 | inactive |
| Cc1ccc(CNC(=O)CCc2c(C)nc3nc(CNC(=O)OC(C)(C)C)nn3c2C)cc1 | inactive |
| COc1ccccc1NC(=O)CN1C(=O)c2ccccc2Sc2ccc(C(=O)N3CCCC3)cc21 | 79.4 µM (active) |
| N=C1C(c2nc3ccccc3[nH]2)=C(O)CN1NC(=O)c1c[nH]c2ccccc12 | inactive |
| Cc1ccc2nc(COc3cccc(NC(=O)Nc4ccc(C)c(Cl)c4)c3)cc(=O)n2c1 | inactive |
| Cc1ccc2nc(N3C(=O)C(O)=C(C(=O)c4ccco4)C3c3cccc(O)c3)sc2c1 (stereo not given) | 50.1 µM (active) |
| CC1CCN(c2ccc(S(=O)(=O)Nc3cc(C(=O)O)cc(C(=O)O)c3)cc2[N+](=O)[O-])CC1 | 22.4 µM (active) |
| COc1cccc(NC(=O)C(=O)NCC(c2ccc3c(c2)OCO3)N2CCN(C)CC2)c1 (stereo not given) | inactive |
| CC(C)CCNC(=O)CSc1nc2ccccc2nc1Cc1ccc(Cl)cc1 | inactive |
| O=C(Nc1ccc(F)cc1)c1cc2c(s1)CCCC2 | inactive |
| CC(/C=C/C1(O)C(C)CC(=O)CC1(C)C)OC1OC(CO)C(O)C(O)C1O (stereo not given) | 31.6 µM (active) |
| CCc1cccc(NC(=O)CSc2nccn2C)c1 | inactive |
| COc1ccccc1OCC(=O)Nc1nnc2n1CCS2 | inactive |
| CC(=O)c1cc(-c2ccccc2)[nH]c1N1CCCC1 | inactive |
| Cc1ccc2nc(SCC(=O)Nc3cccc4ccccc34)nc(=O)n2c1 | inactive |
| COc1cccc(/C=N/Nc2ccc(S(=O)(=O)Nc3ccccc3C(=O)O)cc2[N+](=O)[O-])c1O | 17.8 µM (active) |
| COc1cc(OC)c(C2C=C(C(=O)O)Nc3ncnn32)cc1OC (stereo not given) | inactive |
